Measured values published in the supplement of paper PMC10849652.
Targets with a hit are over-represented here; the source holds about 8,800 in all. About 0.5% of all pairs of compound and target were hits. A number with no mark means an inactive call.

What was measured:
Assay in all cases: log2 fold change, soluble protein after heating vs DMSO (PISA); higher = thermal stabilisation; K562 lysate, 10 uM; active = over 0.2 and 3.5 SD of the protein, either way, in both replicates (recomputed)
[1] = compound: CN1CC[C@H](c2c(O)cc(O)c3c(=O)cc(-c4ccccc4Cl)oc23)[C@H](O)C1 [alvocidib]
Procedure, shortened: (§1)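 K562 pellets were dounce-homogenised in PBS pH 7.4 with 1 mM MgCl2, and the crude extract at 1 mg/mL protein was treated with 10 μM compound for 30 min. Aliquots were heated for 3 min across 48°C-58°C, pooled, and brought to 0.5% NP-40 at 4°C; soluble protein was the supernatant after 21,000xg for 90 min. Soluble protein was quantified by TMTpro 16plex LC-MS/MS with channel sums equalised, and reported as log2 fold change in thermal stability against DMSO controls, with values from duplicates.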

[2] = compound: CN1CCc2c(c3ccccc3n2Cc2ccc(C(=O)NO)cc2)C1 [Tubastatin A]
Procedure, shortened: as §1

[3] = compound: CNC(=O)C1=CC=CC=C1NC2=NC(=NC=C2Cl)NC3=C(C=C(C=C3)N4CCOCC4)OC
Procedure, shortened: as §1

[4] = compound: CNC(=O)c1ccc(Nc2ncc(C(F)(F)F)c(NCc3nccnc3N(C)S(C)(=O)=O)n2)cc1 [defactinib]
Procedure, shortened: as §1

[5] = compound: CNc1nc(-c2ccc3c(N)n[nH]c3c2)cc(N2C[C@@H](C(=O)NC3CCCCC3)CC[C@H]2C)n1
Procedure, shortened: as §1

[6] = compound: COC(=O)N[C@@H](C)CNc1nccc(-c2cn(C(C)C)nc2-c2cc(Cl)cc(NS(C)(=O)=O)c2F)n1 [encorafenib]
Procedure, shortened: as §1

[7] = compound: COC(=O)[C@H](CCSC)NC(=O)C1=C(C=C(C=C1)NC[C@H](CS)N)C2=CC=CC=C2
Procedure, shortened: as §1

[8] = compound: COc1cc(Nc2ncc3c(n2)-c2ccc(Cl)cc2C(c2c(F)cccc2OC)=NC3)ccc1C(=O)O [alisertib]
Procedure, shortened: as §1

[9] = compound: COc1cc2nc(-c3cc(F)ccc3O)nc(N[C@@H]3CNC[C@H]3C(C)(C)O)c2cc1OC
Procedure, shortened: as §1

[10] = compound: COc1cc2ncnc(Nc3ccc(F)c(Cl)c3)c2cc1OCCCN1CCOCC1 [gefitinib]
Procedure, shortened: as §1

Sequence of UniProt Q5T5U3 (Q5T5U3 whole entry, looked up): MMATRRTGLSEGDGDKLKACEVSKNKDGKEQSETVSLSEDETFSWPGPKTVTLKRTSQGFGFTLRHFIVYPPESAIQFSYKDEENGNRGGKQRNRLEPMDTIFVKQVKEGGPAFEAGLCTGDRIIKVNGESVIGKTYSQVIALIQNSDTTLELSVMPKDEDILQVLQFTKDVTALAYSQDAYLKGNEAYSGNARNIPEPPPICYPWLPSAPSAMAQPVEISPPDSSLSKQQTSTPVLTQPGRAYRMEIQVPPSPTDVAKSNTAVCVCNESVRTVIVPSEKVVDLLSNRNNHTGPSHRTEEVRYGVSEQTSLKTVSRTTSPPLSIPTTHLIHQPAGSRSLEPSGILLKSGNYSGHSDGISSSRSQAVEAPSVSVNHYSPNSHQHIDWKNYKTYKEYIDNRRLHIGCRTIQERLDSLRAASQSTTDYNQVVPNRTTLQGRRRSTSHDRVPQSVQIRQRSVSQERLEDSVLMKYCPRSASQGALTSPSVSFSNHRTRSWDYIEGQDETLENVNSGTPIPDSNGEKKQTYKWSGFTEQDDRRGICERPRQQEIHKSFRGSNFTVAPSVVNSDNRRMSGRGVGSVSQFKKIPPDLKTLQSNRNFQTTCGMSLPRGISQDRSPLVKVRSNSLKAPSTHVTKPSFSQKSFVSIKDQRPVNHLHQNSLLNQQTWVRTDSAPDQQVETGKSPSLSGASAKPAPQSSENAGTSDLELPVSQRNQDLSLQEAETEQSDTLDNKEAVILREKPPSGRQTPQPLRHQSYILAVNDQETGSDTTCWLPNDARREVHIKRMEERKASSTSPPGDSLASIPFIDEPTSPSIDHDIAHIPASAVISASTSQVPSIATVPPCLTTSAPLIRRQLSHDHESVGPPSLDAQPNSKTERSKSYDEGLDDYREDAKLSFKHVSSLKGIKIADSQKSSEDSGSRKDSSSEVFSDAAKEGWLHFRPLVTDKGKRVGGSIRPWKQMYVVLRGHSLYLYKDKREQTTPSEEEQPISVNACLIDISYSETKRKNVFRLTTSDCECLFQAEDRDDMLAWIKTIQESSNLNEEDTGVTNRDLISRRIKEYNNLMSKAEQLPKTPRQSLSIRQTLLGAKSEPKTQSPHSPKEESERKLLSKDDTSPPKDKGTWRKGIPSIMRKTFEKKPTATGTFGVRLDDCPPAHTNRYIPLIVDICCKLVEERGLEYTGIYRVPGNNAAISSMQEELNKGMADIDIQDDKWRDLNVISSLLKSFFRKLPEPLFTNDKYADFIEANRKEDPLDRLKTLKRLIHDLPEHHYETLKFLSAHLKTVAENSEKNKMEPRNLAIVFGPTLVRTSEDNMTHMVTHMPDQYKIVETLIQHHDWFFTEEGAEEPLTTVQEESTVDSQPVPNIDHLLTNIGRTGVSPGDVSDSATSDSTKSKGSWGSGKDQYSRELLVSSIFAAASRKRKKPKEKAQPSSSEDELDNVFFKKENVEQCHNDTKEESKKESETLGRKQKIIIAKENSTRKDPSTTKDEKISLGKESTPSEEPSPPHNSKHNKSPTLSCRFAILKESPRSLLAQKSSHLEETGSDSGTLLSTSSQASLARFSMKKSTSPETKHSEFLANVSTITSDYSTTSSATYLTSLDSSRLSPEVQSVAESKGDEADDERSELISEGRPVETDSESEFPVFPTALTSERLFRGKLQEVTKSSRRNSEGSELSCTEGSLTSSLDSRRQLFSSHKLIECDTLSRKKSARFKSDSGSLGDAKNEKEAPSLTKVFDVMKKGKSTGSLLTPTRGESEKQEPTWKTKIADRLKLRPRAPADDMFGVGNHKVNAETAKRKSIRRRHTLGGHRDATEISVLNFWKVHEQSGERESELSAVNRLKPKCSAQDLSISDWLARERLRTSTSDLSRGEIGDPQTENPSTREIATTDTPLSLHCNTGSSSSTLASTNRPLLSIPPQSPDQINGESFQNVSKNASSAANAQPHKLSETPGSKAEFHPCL
Sequence of UniProt Q9UHB7 (Q9UHB7 whole entry, looked up): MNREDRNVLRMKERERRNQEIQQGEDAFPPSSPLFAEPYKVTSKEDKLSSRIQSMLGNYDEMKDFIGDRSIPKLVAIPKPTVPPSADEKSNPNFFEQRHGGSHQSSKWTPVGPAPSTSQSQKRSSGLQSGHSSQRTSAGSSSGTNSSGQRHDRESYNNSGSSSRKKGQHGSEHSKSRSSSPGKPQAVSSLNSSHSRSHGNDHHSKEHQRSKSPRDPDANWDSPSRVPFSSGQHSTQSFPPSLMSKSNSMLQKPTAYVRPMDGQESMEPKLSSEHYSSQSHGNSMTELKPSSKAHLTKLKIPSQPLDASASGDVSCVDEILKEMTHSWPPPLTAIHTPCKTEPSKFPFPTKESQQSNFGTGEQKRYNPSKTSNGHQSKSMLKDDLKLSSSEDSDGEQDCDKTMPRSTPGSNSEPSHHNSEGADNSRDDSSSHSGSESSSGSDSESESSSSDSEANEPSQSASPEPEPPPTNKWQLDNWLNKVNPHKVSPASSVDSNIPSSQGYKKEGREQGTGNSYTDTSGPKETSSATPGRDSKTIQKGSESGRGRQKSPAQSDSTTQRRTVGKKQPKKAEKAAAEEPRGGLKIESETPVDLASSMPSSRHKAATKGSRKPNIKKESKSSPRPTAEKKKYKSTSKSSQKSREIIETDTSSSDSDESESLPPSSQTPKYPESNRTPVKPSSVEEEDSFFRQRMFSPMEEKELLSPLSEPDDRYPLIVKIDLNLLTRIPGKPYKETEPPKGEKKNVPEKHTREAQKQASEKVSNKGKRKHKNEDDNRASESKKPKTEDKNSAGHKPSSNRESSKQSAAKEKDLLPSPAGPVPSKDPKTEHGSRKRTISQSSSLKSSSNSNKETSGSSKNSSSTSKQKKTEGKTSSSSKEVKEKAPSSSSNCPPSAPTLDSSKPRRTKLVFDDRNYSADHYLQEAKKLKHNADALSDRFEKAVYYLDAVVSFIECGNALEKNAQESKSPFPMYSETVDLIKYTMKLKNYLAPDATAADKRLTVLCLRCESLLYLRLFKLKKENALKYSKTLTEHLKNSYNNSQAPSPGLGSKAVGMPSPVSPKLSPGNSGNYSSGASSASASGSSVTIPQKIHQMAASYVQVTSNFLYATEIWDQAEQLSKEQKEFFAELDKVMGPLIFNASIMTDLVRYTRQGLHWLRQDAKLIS
Sequence of UniProt Q8IZP0 (Q8IZP0 whole entry, looked up): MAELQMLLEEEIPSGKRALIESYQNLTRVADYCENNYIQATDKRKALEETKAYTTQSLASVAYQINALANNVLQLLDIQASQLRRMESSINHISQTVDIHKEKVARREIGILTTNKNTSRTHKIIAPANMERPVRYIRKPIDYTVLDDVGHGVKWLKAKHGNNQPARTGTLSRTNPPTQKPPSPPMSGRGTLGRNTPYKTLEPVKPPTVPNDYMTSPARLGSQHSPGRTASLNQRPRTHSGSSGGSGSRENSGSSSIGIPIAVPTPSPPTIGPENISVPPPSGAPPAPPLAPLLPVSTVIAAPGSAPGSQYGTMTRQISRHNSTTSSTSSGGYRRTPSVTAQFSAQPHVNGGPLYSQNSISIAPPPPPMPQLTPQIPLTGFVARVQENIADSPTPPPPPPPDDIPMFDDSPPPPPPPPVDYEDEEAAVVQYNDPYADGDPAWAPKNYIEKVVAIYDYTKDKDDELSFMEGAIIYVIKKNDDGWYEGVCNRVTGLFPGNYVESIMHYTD
Sequence of UniProt Q92974 (Q92974 whole entry, looked up): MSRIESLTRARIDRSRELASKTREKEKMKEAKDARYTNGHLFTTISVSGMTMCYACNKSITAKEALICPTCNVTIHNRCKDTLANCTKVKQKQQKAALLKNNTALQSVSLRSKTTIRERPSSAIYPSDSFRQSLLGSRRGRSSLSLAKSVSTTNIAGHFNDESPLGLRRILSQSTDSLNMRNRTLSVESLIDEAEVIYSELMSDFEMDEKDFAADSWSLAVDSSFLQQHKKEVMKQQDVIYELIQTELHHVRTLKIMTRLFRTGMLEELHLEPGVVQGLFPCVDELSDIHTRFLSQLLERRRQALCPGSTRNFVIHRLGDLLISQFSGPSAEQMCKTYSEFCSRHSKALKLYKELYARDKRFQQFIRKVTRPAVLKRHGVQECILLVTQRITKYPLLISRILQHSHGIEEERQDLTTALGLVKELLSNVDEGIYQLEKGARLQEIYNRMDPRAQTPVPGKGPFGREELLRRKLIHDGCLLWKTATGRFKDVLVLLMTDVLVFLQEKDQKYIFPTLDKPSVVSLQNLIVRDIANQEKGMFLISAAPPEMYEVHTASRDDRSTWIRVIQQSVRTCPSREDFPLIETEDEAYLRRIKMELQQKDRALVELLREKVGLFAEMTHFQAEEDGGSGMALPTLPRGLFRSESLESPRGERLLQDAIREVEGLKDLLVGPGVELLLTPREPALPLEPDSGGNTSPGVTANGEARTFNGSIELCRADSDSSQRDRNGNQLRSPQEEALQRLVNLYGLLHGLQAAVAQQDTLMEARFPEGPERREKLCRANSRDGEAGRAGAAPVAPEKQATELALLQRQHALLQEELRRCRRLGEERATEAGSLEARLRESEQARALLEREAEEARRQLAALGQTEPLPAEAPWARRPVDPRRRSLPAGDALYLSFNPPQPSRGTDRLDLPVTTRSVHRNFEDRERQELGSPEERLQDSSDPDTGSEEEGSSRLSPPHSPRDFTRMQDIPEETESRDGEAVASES
Sequence of UniProt Q9NWB6 (Q9NWB6 whole entry, looked up): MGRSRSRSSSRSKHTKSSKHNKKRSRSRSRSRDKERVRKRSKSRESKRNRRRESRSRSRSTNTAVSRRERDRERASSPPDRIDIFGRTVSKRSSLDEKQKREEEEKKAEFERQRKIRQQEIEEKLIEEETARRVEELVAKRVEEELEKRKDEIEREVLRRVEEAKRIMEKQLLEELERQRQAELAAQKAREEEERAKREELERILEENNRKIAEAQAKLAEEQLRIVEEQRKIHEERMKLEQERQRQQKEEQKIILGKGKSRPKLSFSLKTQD
Sequence of UniProt P00568 (P00568 whole entry, looked up): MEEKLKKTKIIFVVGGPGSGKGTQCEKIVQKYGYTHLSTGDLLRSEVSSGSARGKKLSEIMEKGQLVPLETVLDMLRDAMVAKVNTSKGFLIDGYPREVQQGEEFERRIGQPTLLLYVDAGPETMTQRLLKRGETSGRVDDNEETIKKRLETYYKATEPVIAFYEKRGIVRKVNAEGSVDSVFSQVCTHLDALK

Target	log2 fold change [1]	log2 fold change [2]	log2 fold change [3]	log2 fold change [4]	log2 fold change [5]	log2 fold change [6]	log2 fold change [7]	log2 fold change [8]	log2 fold change [9]	log2 fold change [10]
AFF4 (UniProt Q9UHB7)	-0.235	-0.086	-0.046	0.077	0.018	0.011	-0.027	-0.022	0.015	0.013
AGPS (UniProt O00116)	-0.011	0.039	-0.046	-0.003	0.011	-0.005	-0.125	0.035	-0.03	-0.002
ARHGEF2 (UniProt Q92974)	-0.009	-0.081	0.047	-0.004	0.058	0.07	0.071	0.018	-0.005	0.007
ACSL1 (UniProt P33121)	0.02	-0.169	0.001	0.096	-0.062	0.007	-0.052	0.057	-0.08	-0.036
ACADS (UniProt P16219)	-0.011	-0.003	0.019	-0.011	0.014	-0.034	0.071	-0.003	-0.037	-0.023
AK2 (UniProt P54819)	-0.003	0.05	-0.019	0.016	0.033	-0.025	-0.018	0.008	-0.025	0.019
ANP32E (UniProt Q9BTT0)	0	0.079	-0.007	-0.018	0.056	-0.037	-0.008	-0.019	0.007	-0.061
ACSL4 (UniProt O60488)	0.023	-0.06	0.047	0.054	-0.034	0.003	0.073	-0.017	0.019	0.014
ANLN (UniProt Q9NQW6)	-0.037	-0.196	0.058	0.012	0.011	0.036	0.102	0.051	0.004	0.03
AK1 (UniProt P00568)	0.154	0.009	-0.034	-0.035	-0.007	-0.036	-0.07	0	0.013	-0.019
ABI1 isoform 9 (UniProt Q8IZP0)	-0.096	0.053	0.005	-0.038	0.025	0.003	-0.057	-0.02	0.018	-0.015
AMMECR1 (UniProt Q9Y4X0)	-0.014	0.022	0.02	0.02	0.003	0.02	-0.01	-0.031	0.011	-0.019
ALDH1B1 (UniProt P30837)	0.168	0.01	0.233 (active)	-0.029	0.007	-0.008	0.127	-0.002	0.006	-0.026
AGO4 (UniProt Q9HCK5)	-0.013	-0.003	0.003	-0.027	-0.214 (active)	0.025	-0.092	-0.008	0.037	-0.015
ARGLU1 (UniProt Q9NWB6)	-0.119	0.018	-0.056	-0.049	0.01	0.012	-0.039	-0.006	0.012	0.006
AIMP1 isoform 2 (UniProt Q12904)	0.056	-0.118	0.01	0.018	0.028	-0.005	0.11	0.004	-0.009	-0.029
ACOX1 isoform 2 (UniProt Q15067)	-0.049	0.041	0.012	0.012	0.017	-0.015	-0.255 (active)	0	0.01	0.018
ADRM1 (UniProt Q16186)	0.009	-0.064	-0.027	0.003	0.011	-0.033	0.118	0.032	-0.001	-0.009
ARL8A (UniProt Q96BM9)	0.082	0.043	0.06	0.019	0.204	-0.048	-0.03	-0.186	0.027	0.013
AKR1C2 (UniProt P52895)	-0.06	0.061	-0.021	-0.05	-0.151	-0.012	0.018	0.002	0.004	-0.082
ADAR isoform 4 (UniProt P55265)	-0.004	-0.167	0.012	0.054	-0.001	0.052	-0.041	0.045	0.013	0.02
APAF1 (UniProt O14727)	-0.006	-0.174	-0.026	-0.015	0.008	-0.017	0.129	-0.027	0.061	0.017
ARHGAP21 (UniProt Q5T5U3)	0.032	0.008	0.03	0.015	0.056	0.079	0.101	-0.023	-0.007	-0.095
ARMCX5 (UniProt Q6P1M9)	0.029	-0.105	0.067	0.014	-0.012	0.045	0.023	-0.003	0.035	0.035
AHCYL1 (UniProt O43865)	0.025	-0.096	0.051	0.06	0.037	0.01	0.009	-0.041	-0.003	-0.012
AIP (UniProt O00170)	0.164	0.003	0.037	0.004	0.015	-0.008	0.043	-0.039	-0.002	-0.032
ARMCX3 (UniProt Q9UH62)	0.022	-0.061	-0.018	0.017	0.026	-0.006	0.015	0.055	0.042	-0.053
